# Hits are enriched below; roughly 3.1% of the tested compounds scored in any of these assays.
# TR SRC2 fluor cs = counter-screen for TRb-SRC2 inhibitors: fluorescence interference; Potency, µM (titrated, usually from 106 µM), without a hit: top-dose fluorescence change, negative = quenching; TRb/SRC2 Texas Red total fluorescence interference; AID 1479; 0.29% of 280,000 active; active means well fitted curve in either direction with a large enough effect; inconclusive means small, poorly fitted or top-dose-only effect
#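 Human TRβ ligand-binding domain (0.6 uM) and Texas Red SRC2 peptide (20 nM) in Tris buffer with 1 uM T3 and 5% DMSO were incubated with pinned compound for 5 hr at ambient temperature. Total fluorescence was computed as S + 2P (555/632 nm).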
# Tau fluor counter = counter-screen for tau fibril formation inhibitors. AID 1463. 0.93% of 280,000 active. Potency, µM (titrated, usually from 57.7 µM), for the others: top-dose activity change, negative = decrease. tau K18 P301L Alexa594 fluorescence, heparin fibrillization; further: nearly all actives have a fitted effect of over 55% in size
#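 Human tau K18 P301L (15 uM unlabeled, 0.24 uM Alexa 594-labeled) in 100 mM sodium acetate pH 7 with 20 uM heparin, 6 hr at 37 C. ThT 30 uM added, 1 hr ambient; Alexa 594 FP and total fluorescence read at 555/632 nm.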
# Tau fibril ThT = blocks human tau fibril formation measured by thioflavin T; 2.1% of 270,000 active; AID 1460; recombinant tau K18 P301L (four-repeat tau fragment), heparin-induced fibrillization, ThT fluorescence; Potency, µM (doses to about 57.4 µM), for inactives: at the top dose activity, negative = inhibition, usual class: inhibitors; further: nearly all actives have a fitted effect of over 55% in size
#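 Recombinant human tau K18 fragment […] carrying P301L, 15 uM unlabeled plus 0.24 uM Alexa 594-labeled, was fibrillized with 20 uM heparin in 100 mM sodium acetate pH 7 for 6 hr at 37 C; 30 uM ThT fluorescence read after 1 hr.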
# TRb SRC2 PPI = TRbeta-SRC2 interaction inhibition | P10828 | TRbeta-SRC2 peptide binding, fluorescence polarization; receptor liganded with 1 µM T3 | Potency, µM (titrated, usually from 106 µM), inactives show at the highest dose activity change, negative = inhibition, usual class: inhibitors | 0.065% of 280,000 active | AID 1469;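 further: plate controls were bound peptide for no effect and peptide without receptor for full effect; nearly all actives have a fitted effect of over 50% in size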
# Target sequence (P10828 whole entry, looked up): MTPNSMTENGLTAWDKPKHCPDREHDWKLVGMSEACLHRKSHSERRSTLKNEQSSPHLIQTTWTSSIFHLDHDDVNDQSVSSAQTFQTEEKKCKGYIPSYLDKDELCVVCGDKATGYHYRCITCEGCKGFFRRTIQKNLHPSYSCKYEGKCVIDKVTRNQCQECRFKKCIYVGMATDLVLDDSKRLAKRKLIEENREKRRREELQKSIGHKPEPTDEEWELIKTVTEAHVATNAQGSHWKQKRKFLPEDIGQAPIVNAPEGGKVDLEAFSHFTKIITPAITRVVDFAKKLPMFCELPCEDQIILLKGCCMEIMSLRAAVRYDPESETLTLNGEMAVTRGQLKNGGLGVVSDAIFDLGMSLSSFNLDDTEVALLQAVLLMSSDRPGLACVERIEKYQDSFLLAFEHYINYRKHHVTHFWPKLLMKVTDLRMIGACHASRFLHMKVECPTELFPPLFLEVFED
#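 Compounds were added to 0.6 uM TRb ligand-binding domain and 20 nM Texas Red-labeled SRC2 peptide in Tris buffer containing 1 uM T3, incubated 5 hr at ambient temperature, then read by fluorescence polarization.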
# Tau fibril FP = inhibitors of human tau fibril formation; K18 P301L tau heparin fibrillization, Alexa594 FP, 6 h; AID 1468; Potency, µM (doses to about 57.7 µM), inactives show at the top dose activity, negative = inhibition, actives largely listed as inhibitors; P10636; 0.39% of 280,000 active; further: nearly all actives have a fitted effect of over 55% in size
#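 Read-out: fluorescence polarization of Alexa 594-labeled tau (0.24 uM), 555 nm excitation, 632 nm emission. Mixtures held 15 uM unlabeled K18 P301L, compound and 20 uM heparin, pH 7 acetate buffer, incubated 6 hr at 37 C.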
# * marks the source's active call; other numbers are inactive results; ? = inconclusive; · = no result shown; [ ] = another dose, or the depositor's remark. Unless noted, the call rests on the fitted dose curve; in most records, active means well fitted curve in the direction sought with a large enough effect; inconclusive means small, poorly fitted or top-dose-only effect, or another doubt; inactive means no such curve, though single readings can be large; an effect the other way counts as inactive or inconclusive. Unless noted, on the % scale 0 is the no-effect control and ±100 the full control effect; potency means the concentration at half of the fitted maximal effect.
SMILES,TR SRC2 fluor cs,Tau fluor counter,Tau fibril ThT,TRb SRC2 PPI,Tau fibril FP
c1ccc(-c2csc(Nc3ccc4c(c3)OCCO4)n2)cc1,-3%,14µM*[quencher],13µM*,-9%,-6%
O=[N+]([O-])/C(C(Cl)=C(Cl)Cl)=C(\Sc1ccccc1)N1CCCCC1,-1%,-25%,25µM*,5%,?
CN(C)c1ccc(/C=N/NC(=O)c2ccccn2)cc1,-6%,-18%,?,5%,-11%
CC1=C(C#N)C(=O)NC(=O)/C1=C\c1ccc(-c2cc(C)c(C)cc2[N+](=O)[O-])o1,-4%,?,25µM*,1%,?
COc1ccc(N/C(=C(/C(Cl)=C(Cl)Cl)[N+](=O)[O-])n2nnc3ccccc32)cc1OC,-5%,?,14µM*,0%,?
Cc1ccsc1C1NC(=O)c2c(sc3c2CCCC3)N1 (stereo not given),-5%,-28%,3.2µM*,-6%,?
CN(C)c1ccc(SC#N)cc1,-1%,?,10µM*,7%,?
Cc1ccccc1N1C(=O)C(Cl)=C(N2CCCCCC2)C1=O,-4%,-25%,?,1%,?
C/C(=N\Nc1ccc([N+](=O)[O-])cc1)c1cccc(N)c1,-7%,16µM*[quencher],3.5µM*,-9%,?
O=C1OC2(c3cc(Br)c(O)c(Br)c3Oc3c2cc(Br)c(O)c3Br)c2c(Cl)c(Cl)c(Cl)c(Cl)c21,?,·,·,2.5µM*,·
COc1ccc(Nc2nc(-c3c(C)nc4ncccn34)cs2)cc1,-3%,?,8.9µM*,-6%,-2%
Cc1ccc(NC(=O)C(OC(=O)c2ccccc2Cl)c2ccccc2)cc1Cl (stereo not given),-1%,?,1%,0%,?
Cc1c2oc3c(C)ccc(C(=O)N[C@@H]4C(=O)N[C@@H](C(C)C)C(=O)N5CCC[C@@H]5C(=O)N(C)CC(=O)N(C)[C@@H](C(C)C)C(=O)O[C@H]4C)c3nc-2c(C(=O)N[C@@H]2C(=O)N[C@@H](C(C)C)C(=O)N3CCC[C@@H]3C(=O)N(C)CC(=O)N(C)[C@@H](C(C)C)C(=O)O[C@H]2C)c(N)c1=O,-2%,-10%,?,-13%,-3%
COc1ccc(/C=C/C(=O)c2ccncc2)c2ccccc12,-11%,-13%,16µM*,-3%,?
CCOC(=O)c1scc(-c2ccc(C)cc2)c1S(=O)(=O)N1CCN(c2ccccc2F)CC1,?,-20%,-13%,-3%,-6%
O=C(CSc1nc2c([nH]c3ccccc32)c(=O)n1-c1ccccc1)Nc1ccc2c(c1)OCCO2,-1%,?,-15%,-5%,?
Cc1cccc(CNc2ncnc3ccc(-c4cccc(NS(C)(=O)=O)c4)cc23)c1,3%,?,?,-4%,18µM*
O=C(NCCN1CCOCC1)C1(C(F)(F)F)C/C(=C/CCO)CCCO1 (stereo not given),-1%,·,·,6%,·
CC(C)(C)C(=O)OCc1cc(=O)n2nc(C3CCCCC3)sc2n1,-4%,2%,-10%,2%,0%
CCCc1cc(=O)c2c(O)ccc(OC)c2o1,1%,-13%,-4%,-6%,1%
O=C(Nc1nc2n(n1)C(c1ccc(F)cc1)C=C(c1ccccc1)N2)c1ccco1 (stereo not given),0%,-8%,-14%,3%,1%
COc1ccc(-c2cn3cccnc3n2)cc1NC(=O)Nc1ccc(Cl)cc1,-2%,14µM*[quencher],?,-1%,-8%
CCOc1ccc(-c2cc(-c3nc(-c4cc(OC)c(OC)c(OC)c4)no3)[nH]n2)cc1,-2%,-25%,?,-6%,-4%
O=C(N/N=C/c1ccc2c(c1)OCO2)c1ccccn1,0%,-1%,-14%,-3%,-8%
Cc1ccccc1C1CC(=O)Oc2ccc(C(C)(C)C)cc21 (stereo not given),0%,-19%[81.3 µM],-10%[81.4 µM],6%,-5%[81.3 µM]
SMILES,TR SRC2 fluor cs,Tau fluor counter,Tau fibril ThT,TRb SRC2 PPI,Tau fibril FP
CN(C)c1ccc(CNC(=O)c2ccc3c(c2)N(C)C(=O)C2CCCCN32)cc1 (stereo not given),0%,-15%,?,-11%,8%
COc1cc(/C=C2\SC(=S)NC2=O)ccc1OS(=O)(=O)c1ccccc1,-2%,?,16µM*,-3%,9%
CCN(CC)S(=O)(=O)c1ccc(NC(=O)c2cc3ccc4cccnc4c3[nH]2)cc1,1%,-29%,?,-1%,?
Cc1ccccc1-n1c(=O)c2ccccc2n2cnnc12,4%,-4%,4%,5%,8%
C/C(=N/NC(=O)c1cc(O)c(O)c(O)c1)c1ccc([N+](=O)[O-])cc1,0%,?,3.5µM*,6%,3%
O=C(/C=C/c1ccc(N2CCCCC2)c([N+](=O)[O-])c1)c1ccc(S(=O)(=O)N2CCCC2)cc1,-1%[53 µM],-28%,10µM*,2%[53 µM],?
O=C(N/N=C/c1c[nH]c2ccccc12)c1sc2ccccc2c1Cl,-7%,8.9µM*[quencher],?,6%,-3%

# From PubChem BioAssay
